Only some compounds are listed: those with a hit (about 1.8% of all), similar ones and a draw of the others.
TrxR1 inh = qHTS Assay for Inhibitors of Mammalian Selenoprotein Thioredoxin Reductase 1 (TrxR1): qHTS; Thioredoxin reductase 1, cytoplasmic (Rattus norvegicus), O89049; recombinant rTrxR1, NADPH fluorescence consumption, selenite substrate; AID 588453, 2011; Potency, µM (titrated, usually from 114 µM), for inactives: at the top dose activity change, negative = inhibition, actives largely listed as inhibitors; 1% of 390,000 active; note: nearly all actives have a fitted effect of over 65% in size
Target sequence (O89049 whole entry, looked up): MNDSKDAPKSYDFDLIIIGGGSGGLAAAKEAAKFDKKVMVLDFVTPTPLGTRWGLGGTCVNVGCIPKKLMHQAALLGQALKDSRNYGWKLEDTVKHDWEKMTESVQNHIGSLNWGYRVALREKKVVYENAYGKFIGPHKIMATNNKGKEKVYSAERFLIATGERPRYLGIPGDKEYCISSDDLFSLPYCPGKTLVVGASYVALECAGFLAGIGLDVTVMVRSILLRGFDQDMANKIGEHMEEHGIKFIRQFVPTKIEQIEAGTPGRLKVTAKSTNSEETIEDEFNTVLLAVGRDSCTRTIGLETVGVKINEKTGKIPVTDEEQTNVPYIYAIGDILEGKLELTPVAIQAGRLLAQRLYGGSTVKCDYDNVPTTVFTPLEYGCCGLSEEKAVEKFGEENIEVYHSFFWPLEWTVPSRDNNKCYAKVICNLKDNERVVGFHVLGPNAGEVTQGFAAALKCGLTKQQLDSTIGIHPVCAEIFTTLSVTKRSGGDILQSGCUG
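Rat TrxR1 (90 nM in the dispensed reagent) was pre-reduced with 400 uM NADPH for 5 min at room temperature, then incubated with compound for 15 min. After 400 uM selenite was added, NADPH fluorescence (Ex 340/Em 450 nm) was followed for 8 min.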
VDR inhibitor = Inhibitors of the vitamin D receptor (VDR): qHTS | Vitamin D3 receptor (Homo sapiens), P11473 | VDR-SRC2-3 peptide fluorescence polarization, 2 h | Potency, µM, for inactives: max response, negative = inhibition, hits mostly inhibitors | 0.93% of 400,000 active | AID 504847, 2011
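Fluorescence polarization assay measuring small-molecule disruption of VDR binding to the coregulator peptide SRC2-3. Compounds were pin-transferred (23 nl) into the reagent mix and incubated 2 h at room temperature before reading.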
KAT2A inh = qHTS Assay for Inhibitors of GCN5L2; GCN5L2 HAT assay, ThioGlo1 CoA-SH fluorescence; 0.21% of 390,000 active; AID 504327, 2011; Potency, µM (series often up to 58.9 µM), for inactives: at the highest dose activity change, negative = inhibition, actives largely listed as inhibitors; Histone acetyltransferase KAT2A (Homo sapiens), Q92830
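Free CoA generated was detected with ThioGlo1 (50uM) fluorescence at Ex340nm/Em540nm, read immediately and after 20 min at room temperature. Enzyme, 20 nM in HEPES pH 7.5 buffer, saw compounds 15 min before adding 75uM H3(1-25) peptide and 70uM acetyl-CoA.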
TrxR1 substrate = qHTS Assay for Substrates of Mammalian Selenoprotein Thioredoxin Reductase 1 (TrxR1): qHTS; Potency, µM (highest dose often 114 µM), without a hit: at the highest dose activity change, negative = substrate turnover; Thioredoxin reductase 1, cytoplasmic (Rattus norvegicus), O89049; 0.01% of 390,000 active; purified TrxR1 substrate turnover, NADPH consumption readout; AID 588456, 2011; note: nearly all actives have a fitted effect of over 50% in size
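Rat TrxR1, dispensed at 90 nM, was prereduced with 400 uM NADPH (final) for 5 min at ~22 deg C, then incubated with compound 15 min before 400 uM selenite. A first-read NADPH fluorescence drop versus no-compound background flagged substrates.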
* marks the source's active call; other numbers are inactive results; ? = inconclusive; · = no result shown; ! = not active in a repeat; [ ] = dose if it differs, or a comment. Calls come from the whole dose curve; as a rule, active = well fitted curve in the direction sought with a large enough effect; inconclusive = small, poorly fitted or top-dose-only effect, or another doubt; inactive = no such curve, though single readings can be large; an effect the other way counts as inactive or inconclusive. % is set by controls: 0 for no effect and ±100 for the full control effect; potency is the fitted concentration of half-maximal effect.

SMILES | TrxR1 inh | VDR inhibitor | KAT2A inh | TrxR1 substrate
O=C1Nc2ccccc2/C1=C/c1ccccc1F | 10.3% | ? | 3.2% | -2.3%
CCCCCCCC/C=C\CCCCCCCC(=O)N[C@H](CO)Cc1ccc(O)cc1 | · | -0.5% | -16.0% | ·
O=C(C[n+]1ccc2ccccc2c1)c1ccc(O)c(O)c1 | -13.2% | · | · | -15.2%
COC(=O)c1ccccc1NC(=O)CN(CCc1ccccc1)S(C)(=O)=O | 7.1% | -13.7% | · | 5.2%
Nc1ncn(C(=S)Nc2ccccc2)n1 | 15.8µM* | -2.8% | · | -6.3%
COC(=O)c1cccc(Cn2c(Cl)c(/C=N/Nc3ccccc3C)sc2=O)c1 | 22.4µM* | -24.1% | -12.7% | -13.0%
CCOC(=O)C1=C(C)N(c2ccc(OCC)cc2)C(=O)/C1=C\c1ccco1 | -76.5% | -18.4% | -7.1% | -21.0%[11.4 µM]
C=CCc1cc(/C=C/c2nc(O)c([N+](=O)[O-])c(=O)[nH]2)cc(OC)c1O | ? | 79.4µM* | -4.0% | -11.6%[57.1 µM]
COc1ccccc1-c1cc(C(F)(F)F)nc(S(=O)(=O)CCCC(=O)Nc2cc(OC)c(OC)c(OC)c2)n1 | 22.4µM* | ? | -1.1% | -5.4%
COc1ccc(CNC(=O)C[C@H]2C[C@H](C(=O)N3CCCCC3)[C@@]3(CCc4ccccc4)c4[nH]c5cc(-c6ccco6)ccc5c4CCN3C2=O)cc1OC | 13.2% | 89.1µM* | -7.0% | 7.0%
Cc1ccc(NCc2ccc(O)c3ncccc23)cc1 | 0.501µM* | ? | -14.9% | 2.6%
Cn1nnnc1Sc1ncnc2scc(-c3cccs3)c12 | 44.7µM* | ? | ? | 0.1%
CCOC(=O)/C(=C/c1ccc(OC(=O)c2ccccc2)cc1)C(C)=O | 14.1µM* | ? | -5.2% | -0.1%
COC(=O)c1ccc(Cn2c(SCc3ccc(F)cc3)nc3ccncc32)cc1 | 0.6% | -6.5% | -9.0% | 0.3%
O=C(O)COc1ccc2c(c1)O/C(=C\c1ccco1)C2=O | 44.7µM* | -1.0% | -16.5% | -1.2%
CCNc1nc(NCC)n2c(SCC(=O)Nc3ccc(CC)cc3)nnc2n1 | 13.4%[57.1 µM] | 50.1µM* | -14.4% | -12.3%
COc1ccc(N(C(=O)Cn2nnc3ccccc32)C(C(=O)NCc2ccccc2)c2ccc(F)cc2)cc1 (configuration not stated) | 17.2% | -6.5% | -1.5% | 6.8%
CCCC(c1nnnn1C1CCCCC1)N1CCN(C2CCCC2)CC1 (configuration not stated) | 4.6%[57.1 µM] | -0.3% | -23.0% | 3.3%[57.1 µM]
COCCNC(=S)NNc1ccccc1[N+](=O)[O-] | -11.8%[57.1 µM] | ? | 2.9% | 1.1%[57.1 µM]
CCOc1ccc(NC(=O)CCCc2nc(-c3cccc(OC)c3)no2)cc1 | 7.9% | 6.9% | -10.5% | -2.6%
O=[N+]([O-])c1ccc(S(=O)(=O)Nc2nnc(C(F)(F)F)s2)cc1 | 6.31µM* | -5.1% | ? | -13.0%
CCOC(=O)/C(C#N)=C1\CC2CCC1(C)C2(C)C (configuration not stated) | 0.5%[57.1 µM] | 79.4µM* | -16.3% | 3.3%
CCOC(=O)N1CCN([N+]([O-])=NOc2cc(O/N=[N+](\[O-])N(CC)CC)c([N+](=O)[O-])cc2[N+](=O)[O-])CC1 | 12.6µM* | -14.8% | · | -13.3%
CCCCS(=O)(=O)c1oc(-c2ccc(F)cc2)nc1S(=O)(=O)c1ccc(C)cc1 | 1.41µM* | ? | -4.1% | 6.0%
CCCCn1c(NC(=O)c2ccccc2Cl)c(C#N)c2nc3ccccc3nc21 | ? | 44.7µM* | -11.3% | ?
SMILES | TrxR1 inh | VDR inhibitor | KAT2A inh | TrxR1 substrate
COc1ccccc1Nc1ccc([N+](=O)[O-])cc1N | -3.0% | -12.1% | -6.0% | -6.5%
NCCC[C@@H](CC(=O)N[C@@H]1CCCC[C@H]1C(=O)N[C@H](CC(=O)N[C@@H](CCC(=O)O)CC(=O)O)Cc1c[nH]c2ccccc12)NC(=O)C[C@H](Cc1ccccc1)NC(=O)[C@@H]1CCCC[C@H]1N | · | 1.4% | · | ·
COc1cc2c(NC3CCN(C)CC3)nc(N3CCCN(C)CC3)nc2cc1OCC1CCCNC1 (configuration not stated) | 31.6µM* | · | · | 58.2%
COC(=O)C1=C(C)N(Cc2ccc(C)cc2)C(=O)/C1=C\c1cc(OC)c(OC)c(OC)c1 | ? | 50.1µM* | -7.3% | -7.0%
CCOC(=O)c1c(SCCN2CCCC2)n(-c2ccccc2)c(=S)n(-c2ccccc2)c1=O | 31.6µM* | 70.8µM* | · | 3.7%
COc1ccc(/C=C/c2ccnc3ccccc23)cc1 | 16.4% | · | · | 2.4%
Cc1ccc(/C=C/C(=O)Nc2cccc3ncccc23)o1 | 10µM* | -7.1% | -3.1% | -3.8%
COc1ccc(NC(=S)NC(=O)c2ccc3c(c2)OCCO3)cc1 | 3.55µM* | -27.2% | -4.2% | -13.4%
Cc1ccn2c(NCc3ccco3)c(-c3ccccc3)nc2c1 | -35.8% | 4.1% | · | 26.1%
CC1(C)Cc2noc(N)c2C(C)(C)N1O | 1.58µM* | 10.5% | -17.0% | 4.0%
CC1=C(C(=O)OCc2ccc3nsnc3c2)N2C(=O)[C@@H](NC(=O)OCc3ccc4nsnc4c3)[C@H]2SC1 | ? | · | · | 4.3%
N#Cc1c(C(F)(F)F)cc(-c2ccccc2)[nH]c1=O | 23.7% | 1.6% | -23.7% | 910.4%
N#C/C(=C\c1c(Oc2ccc(Br)cc2)nc2ccccn2c1=O)c1nc2ccccc2s1 | -11.3% | 39.8µM* | -6.1% | 146.7%
COc1cc2nc(N3CCCN(C)CC3)nc(NC3CCN(C)CC3)c2cc1OC | ? | · | · | 104.8%
Cc1ccc(C(=O)N2CCN(c3ccc(NC(=O)c4ccc(Br)o4)cc3)CC2)cc1 | -10.1% | 3.2% | 1.9% | 2.2%
CCc1sc(-c2cc3cccc(OC)c3oc2=O)nc1-c1ccccc1 | 21.4% | 1.4% | · | 9.8%
CCN(CC)C(NC(=O)Cc1ccccc1)C(Cl)(Cl)Cl (configuration not stated) | 7.94µM* | -4.7% | -11.9% | 11.5%
CC(C)(CO)C(O)C(=O)NCCCC(=O)O (configuration not stated) | · | 1.4% | · | ·
CCOC(=O)c1c(NC(=O)c2cc(CC)on2)sc(C)c1C | -3.0% | 79.4µM* | -9.9% | 0.6%
CC(C)(C)c1nc2cc(Cl)c([N+](=O)[O-])cc2o1 | 8.2%[57.1 µM] | 79.4µM* | -0.2% | -2.9%[57.1 µM]
COc1ccc(NC(=S)NNc2ccc([N+](=O)[O-])cc2S(=O)(=O)Nc2ccc(C)cc2C)cc1 | 5.5%[57.1 µM] | 44.7µM* | ? | -18.4%[57.1 µM]
Cc1cc(Cl)ccc1OCC(=O)N(Cc1ccco1)c1c(N)n(Cc2ccccc2)c(=O)[nH]c1=O | 50.1µM* | ? | · | -2.8%
COC(=O)c1cc(NC(=O)[C@H](CCS(C)(=O)=O)N2Cc3ccccc3C2=O)cc(C(=O)OC)c1 | -24.0% | -15.5% | -5.1% | -5.8%
COC(=O)c1nn(-c2ccc(OC)cc2)c(=O)cc1O | 0.5%[57.1 µM] | -4.7% | -2.5% | 1.0%[57.1 µM]
O=C(/C=C/c1ccco1)Nc1ccc2nn(-c3ccccc3)nc2c1 | 56.2µM* | -4.3% | -7.3% | -4.8%
O=C(/C=C\c1ccco1)Nc1cc([N+](=O)[O-])ccc1F | ? | -15.8% | -0.5% | -7.5%
CCOc1cc(NC(=S)NCCCN2CCOCC2)c(OCC)cc1NC(=O)CC(C)C | 22.4µM* | 8.4% | -7.0% | 1.2%[57.1 µM]

Screening results from PubChem.
